Sampled rows, rich in hits. Any-hit rate of the full collection: about 2.2%.
Mot1-301 SUMO: blocks SUMOylation pathway, rescuing yeast Mot1-301 growth; S. cerevisiae Mot1-301 growth rescue, ATP luminescence, 38.5C; percent above DMSO median, 100 means doubled; growth rescue, % at 18.8 µM; 320,000 compounds, 1% hits; AID 2716;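 active means every valid replicate shows activation above 250% relative to neutral control wells; inactive means the rest, any valid replicate at or below 250%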;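 further: OY570 slx delta 5 strain wells were the positive control but not used for scaling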
Efflux pump inh: antifungal efflux pump inhibition, Nile Red retention | S. cerevisiae Candida pump triplex | inhibition, % at 10 µM | 330,000 compounds, 0.44% hits;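 active means plate passing quality check with inhibition over a set limit, or well fluorescence over plate mean plus 4 SD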;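 further: Nile Red retained in pooled yeast measured as flow cytometry median fluorescence; 0% = buffer negative control and 100% = Enniatin B positive control; higher means more Nile Red kept so more efflux inhibition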
sPLA2-III inh: Inhibits HGIII-sPLA2 liposome hydrolysis, primary screen; QFRET BODIPY PC-A2 liposome hydrolysis, fluorescence; inhibition, % at 12.2 µM; 370,000 compounds, 0.56% hits; AID 743126;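 active means inhibition above mean plus 3 SD of compounds lying within the high and low control bounds, cut at about 19% in these data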;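 further: 0% = median of test compound wells and 100% = no enzyme DMSO wells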
Target sequence (Q9NZ20 whole entry, looked up): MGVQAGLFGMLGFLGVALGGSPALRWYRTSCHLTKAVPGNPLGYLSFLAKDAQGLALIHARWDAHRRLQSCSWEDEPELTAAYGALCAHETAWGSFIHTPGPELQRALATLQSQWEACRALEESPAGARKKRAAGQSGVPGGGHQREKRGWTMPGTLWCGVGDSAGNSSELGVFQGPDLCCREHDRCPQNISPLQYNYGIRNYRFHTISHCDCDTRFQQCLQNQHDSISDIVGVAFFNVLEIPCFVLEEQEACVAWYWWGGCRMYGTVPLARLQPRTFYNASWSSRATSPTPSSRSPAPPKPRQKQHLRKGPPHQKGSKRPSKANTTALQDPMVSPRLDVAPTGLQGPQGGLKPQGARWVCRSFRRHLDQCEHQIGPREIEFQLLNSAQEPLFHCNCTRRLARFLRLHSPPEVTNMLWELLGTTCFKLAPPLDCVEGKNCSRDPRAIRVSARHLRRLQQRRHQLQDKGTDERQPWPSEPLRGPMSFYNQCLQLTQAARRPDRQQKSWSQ
SKN-1 block: blocks SKN-1 activity in C. elegans; C. elegans VP596 Pgst-4::GFP/RFP ratio, acrylamide-induced, 24 h; inhibition, % at 21.8 µM; 360,000 compounds, 0.49% hits;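 active means interference check ratio from 0.5 to 1.5 plus GFP to RFP signal ratio inhibition reaching or exceeding a fixed threshold, cut at about 30% in these data, passing the limit was not always enough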
Numbers without * were called inactive; i = inactive; . = not tested or not shown; ! = not confirmed by another sample.

SMILES	Mot1-301 SUMO	Efflux pump inh	sPLA2-III inh	SKN-1 block
Cc1ccc2c(c1)c(C)c(C)n2CC(O)Cn1nc(C)cc1C (centres undefined)	-3.8	0.0	7.6	18.7
O=S(=O)(c1ccc(S(=O)(=O)N2CCN(C/C=C/c3ccccc3)CC2)cc1)N1CCCC1	294.8*	0.0	-6.4	-1.1
COCCn1c(CCC(=O)O)nc2c1c(=O)[nH]c(=O)n2CC(C)C	-33.1	-0.1	0.1	32.5*
COc1ccccc1-n1cccc1C=O	658.7*	0.0	4.3	-15.9
O=C(COC(=O)CCC1CCCC1)Nc1ccc(Cl)cn1	481.4	-0.1	-2.5	40.9*
COC(=O)C[C@H]1CC[C@@H]2[C@H](COc3ccc(NC(=O)c4ccccc4OC)cc3C(=O)N2C)O1	.	.	8.3	.
COc1ccc(/C=C/c2nc3ccccc3n2Cc2ccccc2OC)cc1	323.0*	0.2	-9.8	5.2
COc1ccc(-c2cc(C(=O)N3CC4(C)CC3CC(C)(C)C4)no2)cc1OC (centres undefined)	878.7*	0.1	4.0	7.2
O=C1Nc2ccccc2C1=Nc1cccc(Cl)c1	142.6	0.3	0.7	15.2
Cc1ccc2c(c1)c(C)c(C)n2CC(O)Cn1nnc2ccccc21 (centres undefined)	6.3	-0.2	-4.6	60.3*
C=CCOc1ccc2c(CC)cc(=O)oc2c1C	-20.6	0.0	-2.0	72.5*
Cc1ccc(NC(=O)NCCN2CCCCC2)cc1Cl	1.0	-0.2	-5.1	-2.7
O=C(/C(=C/c1ccc(Cl)cc1)c1nc2ccccc2[nH]1)c1cccs1	520.6*	0.0	.	7.2
COC(=O)[C@]12C[C@H](CC(=O)N3CCC(c4ccccc4)CC3)C(=O)N(Cc3cccc4ccccc34)C1=C[C@H](C(C)(C)C)O[C@@H]2C	.	.	0.7	.
O=C(N/C(=C\c1cccs1)C(=O)N1CCCCCC1)c1ccccc1	312.4*	0.0	2.3	2.6
Cc1ccc(Cl)c(N/C=C/C(=O)c2ccccc2)c1	69.5	-0.2	-18.8	50.6*
O=C(CCC(=O)OCC(=O)c1cccc([N+](=O)[O-])c1)Nc1cccc(Cl)c1Cl	324.2	-0.1	13.7	33.2
Cc1ccccc1C(=O)NC(=S)Nc1ccccc1C(F)(F)F	.	0.3	3.5	6.5
COc1ccc(/C=C(\NC(=O)c2ccccc2)C(=O)NC2CCS(=O)(=O)C2)cc1 (centres undefined)	269.0*	-0.1	0.3	-2.6
Cc1ccccc1N1CCN(C2CCCN(C(=O)CCC(=O)N(C)C)C2)CC1 (centres undefined)	293.9*	0.2	1.8	7.0
COc1ccc(/C(CC2(O)C(=O)Nc3ccccc32)=N\O)cc1 (centres undefined)	-1.5	-0.1	3.7	10.7
COc1ccc(-n2cc(-c3ccc(Br)cc3)[nH]c2=S)cc1	-9.1	0.0	2.9	6.9
c1ccc(-c2noc(-c3ccc4ccccc4c3)n2)nc1	-32.7	0.1	.	42.5*
CCc1ccc2c(F)cccc2n1	.	.	3.1	10.8
S=C(NCCN1CCCCC1)Nc1ccc(Br)cc1	347.8*	-0.2	17.8	15.6
SMILES	Mot1-301 SUMO	Efflux pump inh	sPLA2-III inh	SKN-1 block
CCOc1ccccc1Nc1nnc(SCC(=O)Nc2cccc(S(=O)(=O)NC3=NCCCCC3)c2)s1	677.1*	-3.3	-13.4	13.7
CCCCCCCCCC(=O)NNC(=O)c1c(O)c2ccccc2n(CCC)c1=O	-12.4	-0.1	1.7	-4.5
CC(C(=O)N1CCN(C)CC1)N1C(=O)c2ccccc2C1=O (centres undefined)	-2.9	0.1	0.8	36.1*
COc1ccc(OCc2n[nH]c(=S)n2-c2ccc(C)cc2)cc1	6.9	0.0	17.3	5.3
O=C(/C=C/c1ccccc1)NC(=S)NNC(=O)c1cccnc1	-1.4	-0.1	9.0	35.9*
COc1ccc(Cn2c(C)cc(O)cc2=O)cc1	.	.	0.0	.
O=C(CCCN1CCC(O)(c2ccc(Cl)cc2)CC1)c1ccc(F)cc1	588.2*!	0.1	-19.4	-18.5
Cn1c(N=Nc2ccc(N3CCOCC3)cc2)[n+](C)c2ccccc21	.	.	18.0	39.5*
COc1cc(CN2CCCC(N3CCc4ccccc4C3)C2)c(Cl)cc1O (centres undefined)	-13.0	0.0	-10.9	2.7
COc1ccccc1NC(=O)N1CCC(c2nc3cc(C)c(C)cc3[nH]2)CC1	-11.6	0.3	-2.1	5.5
CCOC(=O)/C(=N\Nc1cccc(C(F)(F)F)c1)N1CCOCC1	266.0*	-0.1	9.3	8.0
Fc1ccccc1/C=C/c1ccc2ccccc2n1	63.9	-0.1	5.6	87.6*
CN(CCO)c1cnccn1	580.4*	0.5	3.5	9.4
NC(=O)NC(=O)COC(=O)CCCSc1nc2ccccc2s1	16.8	-0.2	-9.9	3.5
C=CCNC(=O)/C(C#N)=C/c1c(N(Cc2ccccc2)Cc2ccccc2)nc2ccccn2c1=O	-8.0	0.2	-18.4	-6.2
C[C@H]1CN(c2ccc(N3CCN(C(=O)OC(C)(C)C)C[C@@H]3C)cc2C#N)CCN1Cc1ccccc1	.	.	0.9	.
Cc1nn2cc(-c3ccc(Cl)cc3)nc2s1	10.2	-0.1	0.5	45.1*
CSCCC(NC(=O)c1cccc(S(=O)(=O)N2CCOCC2)c1)C(=O)Nc1cccc(C)c1 (centres undefined)	2.6	-0.1	-0.6	-6.5
CCCn1c(=O)c2c(C(=O)OCC)cc(-c3ccco3)nc2n(CCC)c1=O	.	.	-1.9	8.6
O=C(Cn1cncn1)c1ccccc1Br	357.4*	0.5	-18.7	20.6
O=C(c1csc(Nc2cccc3ccccc23)n1)N1CCCC1	607.2*	0.4	0.6	17.3
CSc1ccccc1NC(=O)c1cccs1	-3.8	0.0	8.1	-15.4
Cc1ccc(-c2nnc(Nc3ccc(CC(N)=O)cc3)c3ccccc23)cc1S(N)(=O)=O	-2.6	1.7*	15.2	-2.7
COCCCNC(=O)COc1ccc2oc3c(c2c1)CCCC3	14.4	0.1	-2.4	36.0*
Cn1c(SCc2cccc(Br)c2)nnc1-c1ccccn1	20.7	0.0	-0.7	25.8
SMILES	Mot1-301 SUMO	Efflux pump inh	sPLA2-III inh	SKN-1 block
CCN(C[C@H]1N[C@@](Cc2ccccc2)(C(=O)OC)[C@H]2C(=O)N(C)C(=O)[C@@H]12)S(=O)(=O)c1ccc(C(C)(C)C)cc1	.	0.3	4.5	-3.2
CC(C)OC(=O)n1c(=S)oc2ccccc21	27.8	0.0	-1.7	1.0
Cc1cccc2c1N(CCOc1ccc(C(C)(C)C)cc1)C(=O)C2=O	3.9	-0.2	8.2	6.8
Cc1nnc2nc(-c3ccccc3)nc(-c3ccccc3)n12	16.2	0.6	11.1	8.6
Clc1ccc(-c2nnc(-c3ccccc3)c(N3CCSCC3)n2)cc1	-13.2	0.0	3.0	38.2*
CCCC(=O)NC(=S)Nc1ccccc1N1CCOCC1	-0.9	-0.1	11.7	2.4
COC(=O)C1=C(C)N(Cc2ccc(F)cc2)C(=S)NC1c1cccc(F)c1 (centres undefined)	.	.	11.4	.
O=C1C=CC(=O)C(CNc2ccc(C(=O)OCc3ccccc3)cc2)=C1	.	.	25.9*	8.1
CCN1C(=O)N[C@H](c2ccccc2)C(C(C)=O)=C1C	213.9	0.0	4.3	5.4
Cn1nnnc1Sc1ncnc2scc(Br)c12	342.0*	0.2	5.5	-0.2
Brc1ccc(-c2nnc(-c3ccccc3Br)o2)cc1	560.7	0.1	3.5	65.4*

From PubChem BioAssay
